Rows were chosen to be rich in hits. Some 1.6% of all compounds tested hit in one or more screens of this group.
KCNQ2 pot: potentiators of rat KCNQ2 potassium channel. O88943. CHO-K1 KCNQ2, FluxOR thallium flux fluorescence; stronger effect = higher value. B-score at 10 µM. hit rate 0.54% among 310,000. AID 2239;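 active = fluorescence ratio B-score at least 3 SD of library B-scores, with initial fluorescence B-score within 3 of them, cut at about 5.3 in these data; same plate scores as AID 2156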;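 also: B-score of peak minus minimum over baseline fluorescence ratio after K+ and Tl+ stimulus; positive B-score means potentiation of KCNQ2 with more thallium influx and brighter signal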
Target sequence (O88943 whole entry, looked up): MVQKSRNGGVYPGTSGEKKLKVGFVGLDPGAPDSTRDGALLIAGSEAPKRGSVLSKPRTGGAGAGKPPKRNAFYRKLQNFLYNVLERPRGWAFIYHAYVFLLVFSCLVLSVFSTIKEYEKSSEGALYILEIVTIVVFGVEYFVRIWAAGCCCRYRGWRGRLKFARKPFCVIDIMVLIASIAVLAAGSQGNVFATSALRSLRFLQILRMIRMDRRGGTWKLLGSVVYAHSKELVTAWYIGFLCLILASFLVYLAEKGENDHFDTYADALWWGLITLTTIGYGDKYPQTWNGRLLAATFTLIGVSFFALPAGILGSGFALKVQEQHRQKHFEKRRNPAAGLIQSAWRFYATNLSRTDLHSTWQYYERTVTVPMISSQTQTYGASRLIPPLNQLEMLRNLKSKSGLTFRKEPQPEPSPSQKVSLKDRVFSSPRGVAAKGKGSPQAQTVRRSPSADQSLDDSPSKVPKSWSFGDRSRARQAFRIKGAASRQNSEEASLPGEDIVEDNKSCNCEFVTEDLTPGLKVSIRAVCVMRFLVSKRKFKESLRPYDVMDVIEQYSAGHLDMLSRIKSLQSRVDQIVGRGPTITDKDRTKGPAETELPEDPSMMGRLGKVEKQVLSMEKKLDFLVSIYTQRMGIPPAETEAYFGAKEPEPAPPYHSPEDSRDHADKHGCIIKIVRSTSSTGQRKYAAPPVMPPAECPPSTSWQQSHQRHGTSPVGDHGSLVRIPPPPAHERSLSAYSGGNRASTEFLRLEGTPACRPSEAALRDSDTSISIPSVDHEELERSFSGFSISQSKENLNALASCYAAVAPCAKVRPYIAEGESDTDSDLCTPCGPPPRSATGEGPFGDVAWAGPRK
KCNQ2 inh: blocks the rat KCNQ2 potassium channel. O88943. CHO-K1 KCNQ2, FluxOR thallium flux, 20 min; stronger effect = lower value. B-score at 10 µM. hit rate 1.1% among 310,000. AID 2156;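 active = fluorescence ratio B-score at most minus 3 library SDs, with starting brightness B-score within 2 library SDs, cut at about -5.5 in these data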
Kir21 conf inh: confirmation of mouse Kir2.1 potassium channel inhibitors. shares compounds with KCNQ2 pot. Kir2.1-expressing cells, FluxOR thallium flux fluorescence; stronger effect = lower value. Tl flux remaining, % of negative control (stronger effect = lower value), % at 10 µM. hit rate 41% among 2,300. AID 2032;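 active = Primary-screen hit whose thallium flux fell at least 3 control SD below untreated wells in both duplicates, with normal baseline fluorescence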;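 also: 0% = blank wells without stimulus and 100% = stimulated no-compound controls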
HEK293 Tl flux: alters thallium flux in parental HEK293 cells, Kir2.1 counter-screen; shares compounds with KCNQ2 pot; FluxOR thallium flux fluorescence; 0% = unstimulated blank wells; hit rate 19% among 2,300; FluxOR signal as % of negative control (100 = no effect), % at 10 µM; AID 2105;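 active = dye signal at least 3 control SD above or below untreated wells in both duplicates, raw fluorescence within 3, either direction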;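 also: percent is based on the flux ratio of peak minus minimum fluorescence over baseline F0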
CHO-K1 Tl ctr: counter-screen for KCNQ2 potentiators: effect in parental CHO-K1 cells | shares compounds with KCNQ2 pot | FluxOR thallium flux fluorescence; zero = vehicle mean+3SD, 100% = vehicle-minus-blank window | activity increase over 3SD of controls, % at 10 µM | hit rate 43% among 1,200;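 active = signal rise of at least 3 SD above the untreated control mean, in both duplicate wells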;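 also: counter screen of KCNQ2 potentiator hits so any rise reflects channel-independent effects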
KCNQ1 sel pot: human KCNQ1 counter-target activity of KCNQ2 potentiators; hit rate 28% among 1,200; CHO KCNQ1 stable, FluxOR thallium flux fluorescence; beyond 3SD, as % of vehicle-control signal; AID 2283; shares compounds with KCNQ2 pot; activation over 3SD threshold, % at 10 µM;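 active = fluorescence ratio rise of at least 3 SD of vehicle wells above their mean, in both replicate wells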;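 also: 0% = vehicle mean plus 3 SD and 100% = vehicle minus unstimulated blank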
KCNQ2 pot confirm: rat KCNQ2 channel potentiator confirmation; shares compounds with KCNQ2 pot; CHO-KCNQ2 cells, FluxOR thallium flux fluorescence; potentiation, less the hit threshold, % at 10 µM; hit rate 68% among 1,200; AID 2287;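 active = fluorescence ratio rising 3 SD or more over the vehicle control mean in both replicates, plus primary screen hit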;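 also: peak minus minimum thallium fluorescence divided by baseline after K/Tl stimulus; 0% = vehicle mean plus 3 SD and 100% = vehicle minus unstimulated blank difference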
Kir21 spec: mouse Kir2.1 off-target activity of KCNQ2 potentiators | HEK293 Kir2.1, FluxOR thallium flux fluorescence | hit rate 2% among 1,200 | activity over 3SD threshold, % at 10 µM | AID 2345 | shares compounds with KCNQ2 pot;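 active = fluorescence ratio rise of at least 3 SD above the vehicle-control mean, seen in both replicates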;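 also: 0% = vehicle mean plus 3 SD and 100% = vehicle minus no-stimulus blank window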
KCNQ2 W236L pot: KCNQ2 potentiators acting on retigabine-insensitive rat KCNQ2 W236L mutant. shares compounds with KCNQ2 pot. CHO KCNQ2-W236L, automated patch clamp current. current increase over 3SD of negative controls (%), stronger effect = higher value, % at 25 µM. hit rate 10% among 940;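 active = current increase at least 3 SD of the untreated controls above them in both duplicate recordings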
The depositor's hits bear a star; i = inactive; . = no result shown.

SMILES | KCNQ2 pot | KCNQ2 inh | Kir21 conf inh | HEK293 Tl flux | others
Cc1ccc(CN=C(Nc2ccccc2)NC2CCCCC2)cc1 | . | i | 60%* | i
COc1ccc(Nc2cc(C)nc(NCc3ccccc3)n2)cc1 | . | i | 64%* | i
CCN(CC)c1ccc(NC(=S)NC(=O)c2ccco2)cc1 | 11* | i | i | 204%* | CHO-K1 Tl ctr=-14;KCNQ1 sel pot=-18;KCNQ2 pot confirm=28*;Kir21 spec=-29;KCNQ2 W236L pot=i
Cc1ccc(NC(=O)C2C3/C=C\CCCCC32)cc1 (stereo not given) | 1.7 | i | . | .
COc1ccc(N(C(=O)c2snc(C(N)=O)c2N)C(C(=O)NC2CCCCC2)c2ccc(C)o2)cc1 (stereo not given) | . | i | . | .
c1ccc(Cn2nnnc2CN2CCN(c3ncccn3)CC2)cc1 | 0.01 | i | . | .
CC12CCC(C(=O)N(CC3CO3)C1=O)C2(C)C (stereo not given) | 0.47 | i | . | .
Nn1c(SCC(=O)NCCCc2ccccc2)nnc1-c1cccnc1 | . | i | . | .
S=C(Nc1cccc(Cl)c1Cl)Nn1cnnc1 | . | i | . | .
COc1ccc2c(c1)O[C@H](c1ccc3c(c1)OCO3)[C@@H](OC(=O)N[C@H](C)C1CCCCC1)C2=O | . | i | . | .
CCOC(=O)c1ccc(Nc2ncnc3ccc(C)cc23)cc1 | 0.62 | i | . | .
CCOC(=O)C1=C(C)N=c2s/c(=C/c3cccc(OCC(=O)O)c3)c(=O)n2C1c1ccc(F)cc1 (stereo not given) | 0.96 | i | . | .
COc1cccc(/C(=N/O)C2CC2c2ccc(Cl)cc2)c1 (stereo not given) | 6.7* | i | i | i | CHO-K1 Tl ctr=33*;KCNQ1 sel pot=-4;KCNQ2 pot confirm=8.1*;Kir21 spec=-33;KCNQ2 W236L pot=i
COc1ccc(S(=O)(=O)N(C)CC(=O)NC2CCCCC2)cc1Cl | 0.01 | i | . | .
CC(C)CC(C(=O)NC1CCCCC1)N(Cc1cccs1)C(=O)c1snc(C(N)=O)c1N (stereo not given) | . | i | . | .
Cc1ccc(-n2cc(CNCCCn3ccnc3C)c(-c3ccc(F)cc3)n2)cc1 | . | i | 60%* | i
COc1ccccc1OCC(=O)Nc1cccc(N(C)S(C)(=O)=O)c1 | . | i | . | .
CC1Cc2ccccc2N1Cc1cccc([N+](=O)[O-])c1 (stereo not given) | . | i | . | .
CCN1CCN(C(=O)Cn2nc(C)c3sc4ccccc4c3c2=O)CC1 | . | i | . | .
OC(COc1c(F)cc(Br)cc1F)CN1CCc2ccccc2C1 (stereo not given) | . | i | 26%* | i
CN(Cc1ccccc1)/C(=N/O)c1cccc(Cl)c1 | . | i | . | .
O=C(CSCc1cnn(-c2ccccc2)c1-n1cccc1)NCc1cccs1 | . | i | i | i
O=C(NC(=S)Nc1ccc(N2CCCCC2)c(Cl)c1)c1cccs1 | 6.6* | i | i | i | CHO-K1 Tl ctr=9.4*;KCNQ1 sel pot=11*;KCNQ2 pot confirm=1.0*;Kir21 spec=-26;KCNQ2 W236L pot=i
COC(=O)C1=C(C)NC(C)=C(C(=O)OC)C1C(=O)OC(C)C(=O)c1ccccc1 (stereo not given) | 0.4 | i | . | .
COc1ccc(Cl)cc1NC(=S)NCc1ccco1 | 0.01 | i | . | .
SMILES | KCNQ2 pot | KCNQ2 inh | Kir21 conf inh | HEK293 Tl flux | others
CCN(CCn1cccn1)Cc1nc(Cc2cccc(F)c2)no1 | . | i | . | .
COc1ccc(CCNC(=O)c2c(O)c3ccccc3[nH]c2=O)cc1 | . | i | . | .
O=C(CCC1CCCC1)NNC(=O)c1cccc(Cl)c1 | 6.1* | i | i | i | CHO-K1 Tl ctr=106*;KCNQ1 sel pot=-18;KCNQ2 pot confirm=15*;Kir21 spec=-11;KCNQ2 W236L pot=i
C/C(CC(=O)NC1CCCC1)=N\NC(=O)Cc1csc(N)n1 | . | i | . | .
COCCn1c(=NC(=O)C(C)(C)C)sc2cc([N+](=O)[O-])ccc21 | . | i | . | .
CC1CC(C)CN(C(=O)c2cc(-c3ccncc3)nc3ccccc23)C1 (stereo not given) | . | i | . | .
Clc1ccc2nc(-c3ccc(Cl)nc3)[nH]c2c1 | 6.9* | i | i | i | CHO-K1 Tl ctr=-7;KCNQ1 sel pot=57*;KCNQ2 pot confirm=5.7*;Kir21 spec=-17;KCNQ2 W236L pot=3.5%*
COC(=O)c1cccc(NC(=S)Nc2ccccc2Cl)c1 | 0.44 | i | . | .
CCCc1cnc(NCCNCC(O)COc2ccc(Cl)c(Cl)c2)nc1 (stereo not given) | . | i | 68%* | i
O=S(=O)(Nc1nc2c(s1)CCCC2)c1ccc2ccccc2c1 | 0.15 | i | . | .
O=C(Nc1ncc(Br)s1)C(Cc1ccccc1)n1cccc1 (stereo not given) | 7.3* | i | i | 188%* | CHO-K1 Tl ctr=-4;KCNQ1 sel pot=-5;KCNQ2 pot confirm=8.5*;Kir21 spec=-29;KCNQ2 W236L pot=i
NC1CCN(c2c(F)cc3c(=O)c(C(=O)O)cn(C4CC4)c3c2Cl)C1 (stereo not given) | 0.38 | i | . | .
COc1ccc(CCNCC(O)COc2ccc(OC)cc2C(C)(C)C)cc1 (stereo not given) | . | i | 56%* | i
CC(C)c1ccc(OCC(=O)Nc2ccc3oc(=O)ccc3c2)cc1 | . | i | . | .
Cc1cc(NC(=O)CSCC(=O)OC(C)C(=O)c2cc(C)c(C)cc2C)no1 (stereo not given) | . | i | 68%* | i
CC1CCC(NC(=O)CCC(=O)N2CC(C)Oc3ccccc32)CC1 (stereo not given) | 0.33 | i | . | .
c1ccc(Oc2cnc3ccccc3n2)cc1 | 2.2 | i | . | .
C/C(=N/Nc1nc(C)cc(-c2ccccc2)n1)c1ccco1 | 1.7 | i | . | .
Cc1cc(Cl)ccc1OCC(=O)NC(=S)Nc1ccccc1N1CCOCC1 | . | i | . | .
COc1ccc(C(C)C)cc1S(=O)(=O)N1CCN(C)CC1 | 13* | i | i | i | CHO-K1 Tl ctr=48*;KCNQ1 sel pot=-9;KCNQ2 pot confirm=-18;Kir21 spec=-36
COc1ccc(-n2cnnc2SCC(=O)N(C)C2CCS(=O)(=O)C2)cc1 (stereo not given) | 0.87 | i | . | .
Cc1ccc2nc(Cl)c(CNCc3ccccc3)cc2c1 | . | i | 20%* | i
CCC1(c2ccccc2)NC(=S)N(c2ccc(C)c(C)c2)N1 (stereo not given) | 13* | i | i | 435%* | CHO-K1 Tl ctr=-5;KCNQ1 sel pot=-18;KCNQ2 pot confirm=55*;Kir21 spec=-19;KCNQ2 W236L pot=i
CC1CCCCN1CCCNc1ccc(C(CC(N)=O)NC(=O)Cc2cccc3ccccc23)cc1[N+](=O)[O-] (stereo not given) | . | i | . | .
COc1ccc(-c2cc(C(F)(F)F)nc(N3CCN(c4ccc(F)cc4)CC3)n2)cc1OC | 0.7 | i | . | .
Nc1ccc(C(=O)Nc2ccccc2C(=O)O)cc1 | 0.33 | i | . | .
Cc1ccc(C2(CCNC(C)c3cccs3)CCOC(C(C)C)C2)cc1 (stereo not given) | . | i | . | .
Cc1cc(C)c(NC(=O)CS)c(Cl)c1 | 20* | i | i | i | CHO-K1 Tl ctr=-16;KCNQ1 sel pot=-2;KCNQ2 pot confirm=95*;Kir21 spec=-40;KCNQ2 W236L pot=i
